Assay results as given in the supplement of paper PMC12494721.
Structures can show the parent of a compound that is named as a salt.

Columns and labels:
Conditions in all cases: incubation time: 27 h, anaerobic, 37 °C;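 for the amine columns active = adjusted P below 0.05 in both replicates with a change the same way and a mean fold change under 0.8 or over 1.25; inactive = the rest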
[1] = system: Clostridium sporogenes DSM 1664; test: growth (OD595) fold change vs plate DMSO controls (fold change (ratio)); higher = more growth
Method in brief: (§1)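 To obtain OD, 595 nm absorbance readings were blank-subtracted, corrected for compound background using 20 µM compound solutions in water, and multiplied by a calibration factor of 5. They came from 96-well mGAM cultures grown anaerobically for 27 h at 37 °C and shaken before reading. Growth is the fold change relative to the median of plate DMSO controls. Two biological replicates were averaged, and fold changes above 1.5 were set to NA.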

Escherichia coli IAI1 [2] = test: as above
Method in brief: as §1

[3] = system: Klebsiella aerogenes DSM 30053; test: as above
Method in brief: as §1

[4] = system: Ruminococcus gnavus DSM 108212; test: as above
Method in brief: as §1

[5] = system: Klebsiella aerogenes DSM 30053; test: fold change of Histamine concentration vs plate DMSO controls (fold change (ratio)); higher = more amine produced, active = hit call of the paper (significant change in both replicates, either direction)
Method in brief: (§2)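 Anaerobic mGAM cultures of four gut bacterial strains were grown at 37 °C for 27 h in 80 µL wells, starting at OD 0.1 before 1:1 dilution. Compounds were at 20 µM final (sweeteners 50 µM). Whole cultures were extracted with cold acetonitrile/methanol containing 0.1% formic acid and centrifuged. Amines were quantified by LC–triple-quadrupole MS (dynamic MRM) against external calibration curves and drift-corrected within batch. Each value is the fold change versus plate DMSO controls, averaged over 2 biological replicates.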

[6] = system: Clostridium sporogenes DSM 1664; test: fold change of Tryptamine concentration vs plate DMSO controls (fold change (ratio)); higher = more amine produced, active = hit call of the paper (significant change in both replicates, either direction)
Method in brief: as §2

[7] = system: Ruminococcus gnavus DSM 108212; test: as above
Method in brief: as §2

Escherichia coli IAI1 [8] = test: fold change of Putrescine concentration vs plate DMSO controls (fold change (ratio)); higher = more amine produced, active = hit call of the paper (significant change in both replicates, either direction)
Method in brief: as §2

[9] = system: Klebsiella aerogenes DSM 30053; test: as above
Method in brief: as §2

Escherichia coli IAI1 [10] = test: fold change of Cadaverine concentration vs plate DMSO controls (fold change (ratio)); higher = more amine produced, active = hit call of the paper (significant change in both replicates, either direction)
Method in brief: as §2

[11] = system: Klebsiella aerogenes DSM 30053; test: as above
Method in brief: as §2

[12] = system: Ruminococcus gnavus DSM 108212; test: fold change of 2-Phenylethylamine concentration vs plate DMSO controls (fold change (ratio)); higher = more amine produced, active = hit call of the paper (significant change in both replicates, either direction)
Method in brief: as §2

| SMILES | growth [1] | growth (Escherichia coli IAI1 [2]) | growth [3] | growth [4] | fold change of Histamine concentration [5] | fold change of Tryptamine concentration [6] | fold change of Tryptamine concentration [7] | fold change of Putrescine concentration (Escherichia coli IAI1 [8]) | fold change of Putrescine concentration [9] | fold change of Cadaverine concentration (Escherichia coli IAI1 [10]) | fold change of Cadaverine concentration [11] | fold change of 2-Phenylethylamine concentration [12] |
| --- | --- | --- | --- | --- | --- | --- | --- | --- | --- | --- | --- | --- |
| O=C(OCCOCCO)c1ccccc1Nc1cccc(C(F)(F)F)c1 [Etofenamate] (20 µM) | 1.2 | 1.09 | 1.1 | 1.2 | 0.902 (inactive) | 0.955 (inactive) | 0.883 (inactive) | 1.05 (inactive) | 0.998 (inactive) | 1.02 (inactive) | 1.02 (inactive) | 0.861 (inactive) |
| O=C1NS(=O)(=O)c2ccccc21 [Saccharin] (50 µM) | 0.975 | 1.02 | 0.976 | 1.11 | 1.01 (inactive) | 1.02 (inactive) | 1 (inactive) | 1.05 (inactive) | 1.01 (inactive) | 1.06 (inactive) | 0.996 (inactive) | 1.02 (inactive) |
| OC[C@@H](O)[C@@H](O[C@H]1O[C@H](CO)[C@@H](O)[C@H](O)[C@H]1O)[C@H](O)[C@@H](O)CO [Maltitol] (50 µM) | 1 | 0.988 | 1.02 | 0.976 | 1 (inactive) | 1.01 (inactive) | 0.988 (inactive) | 1.05 (inactive) | 1.02 (inactive) | 1.04 (inactive) | 1.01 (inactive) | 0.941 (inactive) |
| CC(=O)c1ccc2c(c1)N(CCCN1CCC(CCO)CC1)c1ccccc1S2 [Piperacetazine] (20 µM) | 0.454 | 0.148 | 0.138 | 0 | 0.95 (inactive) | 1.32 (inactive) | 1.17 (inactive) | 0.95 (inactive) | 0.978 (inactive) | 0.846 (inactive) | 0.993 (inactive) | 1.29 (inactive) |
| O=C1c2ccccc2S(=O)(=O)N1CCCCN1CCN(c2ncccn2)CC1 [Ipsapirone] (20 µM) | 1 | 0.977 | 0.973 | 0.939 | 0.94 (inactive) | 1.04 (inactive) | 0.997 (inactive) | 0.992 (inactive) | 0.997 (inactive) | 1.02 (inactive) | 1 (inactive) | 1.01 (inactive) |
| CN(C)CCN(Cc1ccccc1)c1ccccn1 [Tripelennamine hydrochloride] (20 µM) | 1.03 | 0.99 | 1.02 | 0.946 | 0.957 (inactive) | 1.01 (inactive) | 1.02 (inactive) | 0.85 (inactive) | 1.01 (inactive) | 1.38 (active) | 1 (inactive) | 1.03 (inactive) |
| CC(C(=O)O)c1ccc2c(c1)[nH]c1ccc(Cl)cc12 (centres undefined) [Carprofen] (20 µM) | 1.05 | 1.02 | 0.996 | 1.1 | 1.07 (inactive) | 0.958 (inactive) | 1.03 (inactive) | 1.05 (inactive) | 0.99 (inactive) | 1.03 (inactive) | 0.995 (inactive) | 1.06 (inactive) |
| OC[C@@H](O)[C@@H](O[C@@H]1O[C@H](CO)[C@H](O)[C@H](O)[C@H]1O)[C@H](O)[C@@H](O)CO [Lactitol] (50 µM) | 1.13 | 0.949 | 1.01 | 0.988 | 0.988 (inactive) | 0.997 (inactive) | 0.891 (inactive) | 0.938 (inactive) | 1.02 (inactive) | 0.997 (inactive) | 0.998 (inactive) | 0.858 (inactive) |
| O=C1c2cccc3c2[C@H](CCC3)CN1[C@@H]1CN2CCC1CC2 [Palonosetron hydrochloride] (20 µM) | 1 | 1.05 | 0.978 | 0.887 | 1.09 (inactive) | 0.963 (inactive) | 1.04 (inactive) | 1.06 (inactive) | 0.996 (inactive) | 0.979 (inactive) | 0.983 (inactive) | 1.04 (inactive) |
| CN(C)CCCO[C@@H]1[C@H]2OC(C)(C)O[C@H]2O[C@@H]1[C@H](O)CO [Amiprilose hydrochloride] (20 µM) | 1.09 | 1.03 | 1.01 | 1.1 | 1.07 (inactive) | 1.04 (inactive) | 1.04 (inactive) | 0.973 (inactive) | 1.02 (inactive) | 0.994 (inactive) | 0.992 (inactive) | 1.01 (inactive) |
| CC(=O)Oc1cccc2c1C(=O)c1c(OC(C)=O)cc(C(=O)O)cc1C2=O [Diacerein] (20 µM) | 0.926 | 0.994 | 0.96 | 0.904 | 0.952 (inactive) | 1.02 (inactive) | 0.905 (inactive) | 1.08 (inactive) | 0.956 (inactive) | 1.02 (inactive) | 1 (inactive) | 0.916 (inactive) |
| CN1CCOC(c2ccccc2)c2ccccc2C1 (centres undefined) [Nefopam hydrochloride] (20 µM) | 1.09 | 1 | 0.963 | 1.09 | 0.855 (inactive) | 1.1 (inactive) | 1.02 (inactive) | 1.03 (inactive) | 0.94 (inactive) | 0.943 (inactive) | 1.03 (inactive) | 1.03 (inactive) |
